HepG2 viability = qHTS for Inhibitors of TGF-b: Cytotox Counterscreen | HepG2 CAGA-GFP viability, ATP luminescence, 18 h | Potency, µM (top dose mostly 46.1 µM), without a hit: top-dose activity change, negative = cytotoxicity, actives largely listed as cytotoxic | 410,000 compounds, 0.76% hits | AID 588856, 2011; further: potency means the concentration at half of the fitted maximal effect
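CellTiter-Glo luminescence gave cytotoxicity after 18 hours at 37 degrees C. The cells were HepG2 CAGA-GFP in 1% FBS DMEM, stimulated with 500 pg/mL TGF-beta after compound addition. %Activity was normalised to no-cell wells (complete cell-killing) and DMSO (no toxicity), and curves were fitted and classified.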
TGFb inhibitor = qHTS for Inhibitors of TGF-b; HepG2 CAGA-GFP TGF-b/SMAD3 reporter, GFP fluorescence, 18 h; TGF-beta stimulated, 500 pg/mL final; Potency, µM (series often up to 46.1 µM), for the others: top-dose activity, negative = inhibition, usual class: inhibitors; 410,000 compounds, 1.2% hits; further: potency means the concentration at half of the fitted maximal effect; on the % scale 0 is the no-effect control and ±100 the full control effect; nearly all actives have a fitted effect of over 65% in size
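Smad-responsive CAGA-GFP expression was quantified in HEPG2 cells exposed to compounds and 500 pg/mL final TGF-beta for 18 h at 37 degrees C; unstimulated wells defined full inhibition.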
ATXN2 expr inh = Primary qHTS for Inhibitors of ATXN expression. 360,000 compounds, 0.72% hits. HEK-293 ATXN2-luciferase reporter, luminescence, 24 h. Potency, µM (top dose mostly 57 µM), for inactives: at the highest dose activity change, negative = inhibition, most hits filed as inhibitors. AID 1745845, 2022; further: potency means the concentration at half of the fitted maximal effect; on the % scale 0 is the no-effect control and ±100 the full control effect; nearly all actives have a fitted effect of over 55% in size
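ATXN2-luciferase reporter cells (luciferase flanked by upstream and downstream ATXN2 gene portions) were treated 24 h at 37 °C with compounds at up to 57 uM. SteadyGlo luminescence gave expression; GF-AFC fluorescence gave viability.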
ATXN viability = Viability Counterscreen for Primary qHTS for Inhibitors of ATXN expression | S2 cells (HEK-293 line with an ATXN2-luciferase reporter) viability, CellTiter-Fluor protease fluorescence, 24 h | 400,000 compounds, 0.49% hits | Potency, µM (doses to about 56.7 µM), hits mostly cytotoxic; further: potency means the concentration at half of the fitted maximal effect; nearly all actives have a fitted effect of over 40% in size
IL1B secr inh = qHTS for Inhibitors of Inflammasome Signaling: IL-1-beta AlphaLISA Primary Screen | THP-1 LPS/ATP IL-1B secretion, AlphaLISA, 16 h; active compounds read low | activity change, % at 57.5 µM | 360,000 compounds, 4.7% hits; in the data active means activity change below about -50%; inconclusive means mostly about -30% to -49%; further: on the % scale 0 is the no-effect control and ±100 the full control effect
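Secreted IL-1B measured by AlphaLISA bead assay after 16 h compound exposure of THP-1 cells; compounds (final up to 57.5 uM) added 1 h before LPS (250 ng/mL) and ATP (1.25 mM) stimulation; lower signal means less secretion.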
Active calls of the source: *; i = inactive; ? = inconclusive; · = no result shown; ! = not active in a repeat; [ ] = another dose, or the depositor's remark. Rows were chosen to be rich in hits. Some 5.7% of all compounds tested hit in one or more screens of this group. Unless noted, the call rests on the fitted dose curve; in most records, active means well fitted curve in the direction sought with a large enough effect; inconclusive means small, poorly fitted or top-dose-only effect, or another doubt; inactive means no such curve, though single readings can be large; an effect the other way counts as inactive or inconclusive.

SMILES | HepG2 viability | TGFb inhibitor | ATXN2 expr inh | ATXN viability | IL1B secr inh
C=CCSc1nnc(C2CCCN(Cc3ccccc3O)C2)n1C (stereo unspecified) | · | · | · | i | ·
COC(=O)Cn1cc(/C=C(/C#N)C(=O)N2CCOCC2)c2ccccc21 | -9% | -23% | -6% | i | -61*
COc1ccc(CNC(=O)CSc2nnc3c(n2)[nH]c2ccc(C)cc23)cc1 | 3% | 15% | 8% | i | 31
CCc1ccccc1NC(=O)c1sc(-n2nc(C)c(Cc3ccccc3)c2C)nc1C | 5% | 3% | · | · | ·
CC(=O)Nc1cc(O)c2nonc2c1O | 0.56µM* | 0.56µM* | · | · | ·
CSc1ncc(CN2CCc3c([nH]c4ccccc34)C2c2cccc(O)c2)cn1 (stereo unspecified) | -80% | 11µM* | -38% | i | 7
O=[N+]([O-])c1ccc(O)c(C(C#Cc2ccccc2)N2CCOCC2)c1 (stereo unspecified) | -4% | 13µM* | 23% | i | -14
O=C1C(Cc2ccccc2)Nc2ncnc(N3CCCCC3)c2N1Cc1ccc(Br)cc1 (stereo unspecified) | 3.2µM*! | ? | -6% | i | ?
CC(C)COc1ccc(C(=O)N(Cc2ccc(N(C)C)cc2)Cc2ccco2)cc1 | -40% | · | · | · | ·
O=C(Nc1ccccc1Cl)c1cc(C2CCCN(S(=O)(=O)c3cccs3)C2)on1 (stereo unspecified) | 11µM* | ? | -12% | i | 25
CCNc1nc(CN2CCCCC2)nc2scc(-c3ccccc3)c12 | -35% | ? | ? | ? | -91*
Cc1ccc(CCNC(=O)c2cc(-c3ccncc3)nc3ccccc23)cc1 | -14% | 19% | -13% | i | 18
COCc1c(C(=O)N2CCN(C3CCCCC3)CC2)cnn1-c1ncc(C)c(-c2cccs2)n1 | · | · | · | i | ·
COc1ccc(CN2CCCC(C(=O)c3ccc(Cl)cc3)C2)cc1Cn1cccn1 (stereo unspecified) | -22% | ? | -11%[11.3 µM] | i | -92*
Cc1cc(C)c2sc(N(CCCN(C)C)C(=O)c3ccc(Br)s3)nc2c1 | -78% | ? | 8.9µM* | 11µM* | ·
Cc1ccc(-n2cc(CN3CCN(Cc4nccn4C)CC3)c(-c3cccc(C)c3)n2)cc1 | -42% | ? | -1% | i | -57*
CCOc1ccccc1NC1(c2ccccc2)C(=O)c2ccccc2C1=O | -8% | 7% | -5% | ? | ·
COc1ccc(Cn2ccc3nc(C)c(C(=O)Nc4cc(C)cc(C)c4)cc3c2=O)cc1 | 6% | 10% | 3% | i | ·
CCN(CC)S(=O)(=O)c1cc(C(=O)Nc2ccncc2)ccc1Cl | -33% | ? | -22% | i | -56*
CCCN(CCC)C(=O)Cn1c(=O)n(-c2ccc(Cl)c(Cl)c2)c(=O)c2c(C)c(C(=O)N(C)C)sc21 | -14% | 0% | · | · | ·
CCOc1ccccc1NC(=O)CSc1nc2cc(OC)c(OC)cc2c2nc(CCn3c(C)nc4ccccc43)nn12 | -14% | 6% | -13% | i | ·
CCc1ccc(CNC(=O)c2sc3ncccc3c2-n2c(C)ccc2C)cc1 | -43% | 11µM* | -34% | ? | ·
CCc1ccc(S(=O)(=O)/N=C2\C=C(Nc3ccc(O)cc3)C(=O)c3ccccc32)cc1 | 1.1µM* | 0.89µM* | 3.5µM* | 7.1µM* | -103*
C=C1CCN(c2ccc(C(=O)NCCC)cc2[N+](=O)[O-])CC1 | -4% | ? | 7% | i | -55*
COc1cccc(NC(=O)Cn2c(=O)n(CCc3ccccc3)c(=O)c3c4c(sc32)CN(C(C)=O)CC4)c1 | -33% | -19% | -19% | i | ·
SMILES | HepG2 viability | TGFb inhibitor | ATXN2 expr inh | ATXN viability | IL1B secr inh
O=C(CC1NCCNC1=O)Nc1ccccc1F (stereo unspecified) | 8% | 5% | 10% | i | ·
CC(C)(C)c1cc(NC(=O)COC(=O)c2ccc(O)cc2O)n(-c2ccccc2)n1 | 0% | -17% | 2% | ? | -56*
CC(NC(=S)NCc1ccc(F)cc1)C12CC3CC(CC(C3)C1)C2 (stereo unspecified) | -11% | ? | 14µM* | i | -84*
COCCNc1nc(NCc2ccccc2OC)c2sccc2n1 | -26% | 1% | ? | ? | -25
CCCOC(=O)N1CCN(/[N+]([O-])=N/Oc2ccc([N+](=O)[O-])cc2[N+](=O)[O-])CC1 | -97% | 7.1µM* | · | · | ·
O=C(N/N=C/C(Br)=C/c1ccccc1)c1ccncc1 | -61% | ? | · | · | -84*
O=C(/C=C/c1ccc[nH]1)c1ccc(F)cc1 | -15% | -5% | 12% | i | -2
CCC(=O)NC(=S)Nc1cccc(Cl)c1N1CCCCC1 | -61% | 14µM* | -27% | i | 52
Cc1ccc(NC(=O)CN(Cc2ccco2)Cc2ccccc2O)cc1C | -15% | ? | -31% | i | -62*
COc1ccc(N2C(=O)CC(NNC(=O)c3ccc(Br)s3)C2=O)cc1 (stereo unspecified) | -1% | -1% | -13%[11.3 µM] | i | -64*
COc1ccccc1C(=O)N1CCOc2ccc(CN3CCN(Cc4ccccn4)CC3)cc2C1 | · | · | · | i | ·
COc1ccc(CC2(CO)CCN(Cc3ccc(OC(F)(F)F)cc3)CC2)cc1 | 20µM* | 14µM* | ? | ? | ·
Cc1ccc(NC(=O)c2cc(N3C(=O)C=CC3=O)ccc2N2CCOCC2)cc1 | -45% | -12% | ? | ? | -63*
Cc1c(-c2ccccc2)n(-c2ccccc2O)c2nc3c(c(=O)n(C)c(=O)n3C)n12 | -14% | 4% | -4% | i | ·
COc1ccc2nc(C)cc(N/N=C/c3ccccc3)c2c1 | -100% | ? | ? | · | -86*
Cc1cc(C)c(NC(=O)c2ccc3c(c2)NC(=O)C(C)S3)c(C)c1 (stereo unspecified) | -13% | 1% | -16% | i | 14
Clc1cccc(-c2nc3ccc(Br)cn3c2Cc2ccsc2)c1 | -15% | ? | 58% | ? | 89
CCN(CC)CCNc1ccnc2cc(Cl)ccc12 | -38% | -15% | ? | i | -56*
O=C(C=Cc1ccccc1)CC(c1ccccc1)N1CCOCC1 (stereo unspecified) | 13µM* | ? | ? | · | -98*
COc1ccc(C(=O)c2ccc(OC)c(OC)c2)cc1OC | 4% | ? | -8% | ? | 0
O=C(COc1ccc(Cl)cc1)Nc1ccccc1C(=O)OCc1cc(=O)n2ccsc2n1 | -17% | ? | 5% | i | ·
Cc1ccc(CNC(=O)c2c(Nc3c(C)cccc3C)sc(C(=O)c3ccccc3)c2N)cc1 | -60% | 13µM* | ? | · | ·
NC(=O)c1cccc(Nc2nc(C(N)CCc3ccccc3)cs2)n1 (stereo unspecified) | -38% | 5% | -9% | i | 0
NC[C@H](Cc1ccccc1)NCCCCC1CCCCC1 | -18% | -10% | -12% | i | -1
COc1ccc(-c2cn(-c3ccc(OC)cc3)c3[n+]2-c2ccccc2CC3)cc1 | -22% | ? | ? | ? | -59*
Cc1ccc(-n2[nH]c(C)c(C=Nc3ccc(C)cn3)c2=O)cc1 | 4µM* | -19% | 3% | i | 20

Source: PubChem BioAssay (National Center for Advancing Translational Sciences (NCATS))
